15 compounds from PubChem BioAssay (Tox21) can be followed below.

Several values for one entry are separate records, joined by “and”; a condition that tells them apart may be missing. Equal entries are not always repeated. A number with no mark means an inactive call. Calls follow the shape of the full dose curve.
% is scaled to controls: 0 for no effect and ±100 for the full control effect.

The assay is described as follows: qHTS assay to identify small molecule agonists of the estrogen related receptor (ERR) signaling pathway from Tox21 library (AID 1224849). Also: nearly all actives have a fitted effect of over 15% in size. Particulars: ERR reporter cell line, ONE-Glo luciferase, 18 h; at 92.4 µM (top of the series). Summed up:
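Cells carrying the ERR reporter were plated and allowed to settle for 6 h, exposed to library compounds for 18 h at 37 C, then lysed with ONE-Glo and luminescence measured.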
For orientation: qHTS replaces the single test concentration by a dilution series.
On to `NC(N)=Nc1nc(CSCC/C(N)=N/S(N)(=O)=O)cs1`, for which the activity change, positive = activation is 4.57%.
Take `CC1COC(=O)O1` (stereo not given): the activity change, positive = activation was 4.88% and 5.46%.
Take `c1cc(C(c2ccc(OCC3CO3)cc2)C(c2ccc(OCC3CO3)cc2)c2ccc(OCC3CO3)cc2)ccc1OCC1CO1` (stereo not given): the activity change, positive = activation was -18.6% and 0.394%.
With `CCCC(=O)c1ccccc1`, the activity change, positive = activation is 1.85%.
On to `C=C(C)C1CC=C(C)C(OC(C)=O)C1` (stereo not given), for which the activity change, positive = activation is 2.18% and 0.969%.
As for `COC(=O)[C@H]1[C@H]2C[C@@H]3c4[nH]c5cc(OC)ccc5c4CCN3C[C@H]2C[C@@H](OC(=O)c2cc(OC)c(OC)c(OC)c2)[C@@H]1OC`, the activity change, positive = activation is -60.3% and -57.9%.
To `Oc1c(Cl)cc(Cl)c(Cl)c1Cc1c(O)c(Cl)cc(Cl)c1Cl` belongs -37.2% and -60.8%; to `CCN(CC)C(=S)SSC(=S)N(CC)CC`, -75.7% and -76.4%; to `CC(C)(C)c1ccc(O)c(C(C)(C)C)c1`, -41% and -33.5%.
To `O=C(O)CCc1ccccc1` belongs 0.886%; to `OCCN1CCNCC1`, 9.65% and -11.4%.
Then `[Cl][In]([Cl])[Cl]`, with -22.9% and -30%.
Consider `Cc1cc(C2(c3cc(C)c(O)cc3C)OS(=O)(=O)c3ccccc32)c(C)cc1O`, for which the activity change, positive = activation was -48.1% and -15.2%.
On to `CCOC(=O)C(C)C(C)=O` (stereo not given), for which the activity change, positive = activation was 5%.
For `O=C1CC2(CCCC2)CC(=O)N1CCCCN1CCN(c2ncccn2)CC1`, the activity change, positive = activation was -47%.
